Test results as given in the supplement of paper PMC6555819.

Each sequence was assayed on PPARa:RXRa (NR concentration 270 nM, RXRa partner concentration 90 nM) (assay: PBM binding z-score (relative to random genomic background probes); higher = stronger binding; sequences stand for … in GC…GCGATTGACAGCGTAGAATGAAGG).
In short: (§1)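 Custom Agilent 4×180K protein-binding microarrays carried double-stranded probes, each with a 34-nt variable region. These regions held direct-repeat seeds, single-nucleotide variants, half-site ablations and random human genomic background sequences. Ligand-free nuclear receptor dimers were incubated on the arrays for 1 h, antibodies against each partner (one per run) detected binding, and scanned fluorescence was regression-normalized. Binding z-scores take the random background probes as reference.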
CGAACTAGGTCAGCCAGGACAGTGAATACATTGA was tested, and the PBM binding z-score was 3.55. Work on GGTGCTAGGTCAGGTTGGTCAGCTAACGGGTACG yielded a PBM binding z-score of 1.71. Work on CCTCGGAGGACAGAAGGTAAGAGCTGTCCGCTTT yielded a PBM binding z-score of -0.652. Work on TCTTGTAGAGCAACAGGAGGTTAAGAAAGATCGA yielded a PBM binding z-score of 1.12. TGATATAGGTAATACAGGTGAAAGTCGGCATCTA was tested, and the PBM binding z-score was 2.16. Work on GCTGCTAGGTCAGGTTGGTCAGCTGACGGGTACG yielded a PBM binding z-score of 1.26. Work on GATACAGGGTCATGGCCAGAGTACGCGTATTGAT yielded a PBM binding z-score of 5.65. In the case of CCTACTGGGCCAAAGGTCACTGATTCCAATGCTC, the PBM binding z-score is reported as 6.39. Sequence GCGATTGGGGCATCAGCAGGTTACCATAACTTAA has a PBM binding z-score of 0.814. Work on GCTTACGCGTCAAAGGTTATAGCATGAATAGAAT yielded a PBM binding z-score of 3.38. TCGAGCAGGCCAGAGGGTCACTCAAGAGGTACGG was tested, and the PBM binding z-score was 2.24. CCTGCTAGGTCAATGGTCAGATAAAGCAGCTCGC gave a PBM binding z-score of 3.15. With AGAACGAGGGCACGCTTAGTTGATAGCAGAGTAG the PBM binding z-score was 2.26. Sequence TCTGCTAGGTCAAGGATGGTCAGCTAATCTGCTA has a PBM binding z-score of 3.12. Work on TCGAGTAGGTTAATCGGGGCATTCAGCCAACATA yielded a PBM binding z-score of 1.72. CGTCCAAGGTCAAGGTCATTGAAAGAGACTCGAA gave a PBM binding z-score of 6.18. TTACCAAGGTGAGAGGTCGTTGATGCACGCCTTG was tested, and the PBM binding z-score was 3.59. For CCTAGCAGGCCAATCTGGGTCACTAAAGGCTTGA, the PBM binding z-score was 2.87. With CGTCCAAGGTTAGCAGGTCAGTGAAAGCGACGTG the PBM binding z-score was 2.44. For CGTCCAAGGTCAATGCTCGGTCAGTGAAAGCATT, the PBM binding z-score was 5. Sequence CCTAGCAAGCCAATCTGGGTCACTCAAGGCTTGA has a PBM binding z-score of 3.06. In the case of AGTCTAAGTTCACTAGGTAACGTAAGATTCAGCT, the PBM binding z-score is reported as 3.63. Sequence GGAACGAGGGCATTCGAGTTGATGGCATGGCGAT has a PBM binding z-score of 1.31. Sequence GCGACTGGGGCAAAGCTGGTTACCATAAGGTTGG has a PBM binding z-score of 0.78. With ATCGCAAGGTCGAAGGTGAGTATACCCACCCGAA the PBM binding z-score was 3.01. CGTCCCAGGTCAATGCTAGGTCAGTGAAAGCATT showed a PBM binding z-score of 3.94. Sequence GCATATAGGTAATACAAGGTGAAAGGCCGATTGT has a PBM binding z-score of 1.97. Sequence ACAACGAGGGCACGCTGAGTTGATAGCAGAGTAG has a PBM binding z-score of 1.58. CAAACTAGGTCATGGTCAAAGTCGGTTTGTGCCA gave a PBM binding z-score of 4.74. CGTCCAAGGTGAGCAGGTCAGTGAAAGCGACGTG was tested, and the PBM binding z-score was 1.73. TTACCAAGGTGAGCTGAGGTTGTTGATCCAACTC was tested, and the PBM binding z-score was 0.271. With GCTAGTTGGTCAGTAAGAGGTCACACACCGGTCG the PBM binding z-score was 3.99. With CGTCCAAGGTCAATGCTAGGTCAATGAAAGCATT the PBM binding z-score was 5.09. Work on GCTAGTTGGTCAGCAAAAGGTCACACACCGGTCG yielded a PBM binding z-score of 4.17. For CCTAGTTGGTCATGAGGTCACACACCGGATATGA, the PBM binding z-score was 4.65. For CCAGACAGGTGTAAGGTAACTCAGTCTGGTACGC, the PBM binding z-score was 0.0692. In the case of TCGAGGAGGTTAGTCGGGGCATTCAGCCAACATA, the PBM binding z-score is reported as 1.43. Work on ATCGAAAGGTCGAGGTGAGTAGAGAGAAAGGGAA yielded a PBM binding z-score of 4.49. CCGACTGGGACAAAGGTTACCATACTCAGTACGA showed a PBM binding z-score of 4.69. In the case of CCGACTGGGGCATAAAGGTTACCATACCATCCGG, the PBM binding z-score is reported as 2.47.

What follows are sequences tested on PPARg:RXRa (NR concentration 180 nM, RXRa partner concentration 90 nM) in the same assay as above.
In short: as §1
CGAACTAGGTCAGCCAGGACAGTGAATACATTGA showed a PBM binding z-score of 6.1. GGTGCTAGGTCAGGTTGGTCAGCTAACGGGTACG was tested, and the PBM binding z-score was 1. In the case of CCTCGGAGGACAGAAGGTAAGAGCTGTCCGCTTT, the PBM binding z-score is reported as -0.402. For TCTTGTAGAGCAACAGGAGGTTAAGAAAGATCGA, the PBM binding z-score was -0.0991. TGATATAGGTAATACAGGTGAAAGTCGGCATCTA showed a PBM binding z-score of 2.39. Sequence GCTGCTAGGTCAGGTTGGTCAGCTGACGGGTACG has a PBM binding z-score of 0.207. In the case of GATACAGGGTCATGGCCAGAGTACGCGTATTGAT, the PBM binding z-score is reported as 6.02. Work on CCTACTGGGCCAAAGGTCACTGATTCCAATGCTC yielded a PBM binding z-score of 12.2. GCGATTGGGGCATCAGCAGGTTACCATAACTTAA was tested, and the PBM binding z-score was 0.255. Work on GCTTACGCGTCAAAGGTTATAGCATGAATAGAAT yielded a PBM binding z-score of 3.1. TCGAGCAGGCCAGAGGGTCACTCAAGAGGTACGG gave a PBM binding z-score of 1.04. With CCTGCTAGGTCAATGGTCAGATAAAGCAGCTCGC the PBM binding z-score was 4.67. AGAACGAGGGCACGCTTAGTTGATAGCAGAGTAG gave a PBM binding z-score of 2.16. TCTGCTAGGTCAAGGATGGTCAGCTAATCTGCTA was tested, and the PBM binding z-score was 2.01. TCGAGTAGGTTAATCGGGGCATTCAGCCAACATA was tested, and the PBM binding z-score was 0.726. In the case of CGTCCAAGGTCAAGGTCATTGAAAGAGACTCGAA, the PBM binding z-score is reported as 6.59. Work on TTACCAAGGTGAGAGGTCGTTGATGCACGCCTTG yielded a PBM binding z-score of 6.22. In the case of CCTAGCAGGCCAATCTGGGTCACTAAAGGCTTGA, the PBM binding z-score is reported as 1.97. CGTCCAAGGTTAGCAGGTCAGTGAAAGCGACGTG showed a PBM binding z-score of 1.18. CGTCCAAGGTCAATGCTCGGTCAGTGAAAGCATT was tested, and the PBM binding z-score was 3.34. In the case of CCTAGCAAGCCAATCTGGGTCACTCAAGGCTTGA, the PBM binding z-score is reported as 1.85. AGTCTAAGTTCACTAGGTAACGTAAGATTCAGCT was tested, and the PBM binding z-score was 2.98. For GGAACGAGGGCATTCGAGTTGATGGCATGGCGAT, the PBM binding z-score was 0.637. In the case of GCGACTGGGGCAAAGCTGGTTACCATAAGGTTGG, the PBM binding z-score is reported as 0.929. With ATCGCAAGGTCGAAGGTGAGTATACCCACCCGAA the PBM binding z-score was 2.77. CGTCCCAGGTCAATGCTAGGTCAGTGAAAGCATT showed a PBM binding z-score of 2.35. GCATATAGGTAATACAAGGTGAAAGGCCGATTGT showed a PBM binding z-score of 2.16. For ACAACGAGGGCACGCTGAGTTGATAGCAGAGTAG, the PBM binding z-score was 1.65. CAAACTAGGTCATGGTCAAAGTCGGTTTGTGCCA showed a PBM binding z-score of 8.15. CGTCCAAGGTGAGCAGGTCAGTGAAAGCGACGTG was tested, and the PBM binding z-score was 0.537. Sequence TTACCAAGGTGAGCTGAGGTTGTTGATCCAACTC has a PBM binding z-score of -0.354. In the case of GCTAGTTGGTCAGTAAGAGGTCACACACCGGTCG, the PBM binding z-score is reported as 1.86. Work on CGTCCAAGGTCAATGCTAGGTCAATGAAAGCATT yielded a PBM binding z-score of 4.43. For GCTAGTTGGTCAGCAAAAGGTCACACACCGGTCG, the PBM binding z-score was 2.48. Sequence CCTAGTTGGTCATGAGGTCACACACCGGATATGA has a PBM binding z-score of 4.15. CCAGACAGGTGTAAGGTAACTCAGTCTGGTACGC showed a PBM binding z-score of 0.41. TCGAGGAGGTTAGTCGGGGCATTCAGCCAACATA was tested, and the PBM binding z-score was -0.118. In the case of ATCGAAAGGTCGAGGTGAGTAGAGAGAAAGGGAA, the PBM binding z-score is reported as 3.29. CCGACTGGGACAAAGGTTACCATACTCAGTACGA was tested, and the PBM binding z-score was 9.69. Sequence CCGACTGGGGCATAAAGGTTACCATACCATCCGG has a PBM binding z-score of 3.04.
